Here are results for 59 molecules from the antibiotic and cytotoxicity screens of Wong et al. (2023).

About 3,300 (8.5%) of roughly 39,000 compounds were called active. Many of the other results were omitted from the sample, so actives are more common in it than they were.

The test system of this experiment is HepG2. The experiment is described as follows: cytotoxicity call (relative viability < 0.9). To be noted: 10 µM.
For the molecule `C[C@@H]1CCCCO[C@@H](CN(C)Cc2ccccc2)[C@@H](C)CN([C@H](C)CO)C(=O)c2cc(NC(=O)NC3CCCCC3)ccc2O1`, the cytotoxicity call was “inactive”. As to `C[C@H](CO)N1C[C@H](C)[C@@H](CN(C)C(=O)Nc2cccc(F)c2)OCc2ccccc2-c2ccccc2C1=O`, the cytotoxicity call was “inactive”.

For the molecule `C[C@@H]1CN([C@H](C)CO)C(=O)c2cc(NC(=O)Cc3ccccc3)ccc2O[C@@H](C)CCCCO[C@@H]1CN(C)Cc1ccncc1`, the cytotoxicity call is “inactive”.

With `CC(C)NC(=O)N[C@H]1C=C[C@@H](CC(=O)NCCCN(C)C)O[C@@H]1CO`, the cytotoxicity call is “inactive”. To `C[C@H]1CN([C@@H](C)CO)C(=O)CCCn2nncc2CO[C@H]1CN(C)S(=O)(=O)c1ccc(Oc2ccccc2)nc1` belongs “inactive”. To `COc1ccc(CN(C)C[C@H]2OCCCC[C@H](C)Oc3ccc(NS(=O)(=O)c4ccc(F)cc4)cc3C(=O)N([C@H](C)CO)C[C@@H]2C)cc1` belongs “inactive”; to `COc1ccc2[nH]c(=O)[nH]c(=O)c2c1`, “active”.

In the case of `Cc1ccc(S(=O)(=O)N(C)C[C@@H]2Oc3c(NC(=O)Nc4ccc(C(F)(F)F)cc4)cccc3C(=O)N([C@H](C)CO)C[C@H]2C)cc1`, the cytotoxicity call was “inactive”. To `C[C@@H](O)[C@H](N)C(=O)N[C@@H](CCCCN)C(=O)N1CCC[C@H]1C(=O)N[C@@H](CCCNC(=N)N)C(=O)O` belongs “inactive”; to `Cc1ccc(S(=O)(=O)N(C)C[C@H]2Oc3ccc(NC(=O)CCCN(C)C)cc3C(=O)N([C@@H](C)CO)C[C@@H]2C)cc1`, “inactive”; to `C[C@H]1CCCCO[C@H](CN(C)C(=O)Nc2ccccc2)[C@@H](C)CN([C@@H](C)CO)C(=O)c2cc(NS(=O)(=O)c3ccc(Cl)cc3)ccc2O1`, “inactive”. The entry for `N=C(N)c1ccc(C(N)=O)cc1` is “inactive”; for `C[C@@H]1CCCCO[C@H](CN(C)C(=O)Nc2ccc(C(F)(F)F)cc2)[C@H](C)CN([C@H](C)CO)C(=O)c2cc(NS(=O)(=O)c3cn(C)cn3)ccc2O1` it is “inactive”; for `CNCc1ccccc1.Cl` it is “inactive”. To `COc1ccc(S(=O)(=O)N(C)C[C@@H]2OCCCC[C@@H](C)Oc3ccc(NS(=O)(=O)c4cn(C)cn4)cc3C(=O)N([C@H](C)CO)C[C@H]2C)cc1` belongs “inactive”; to `C[C@@H]1CCCCO[C@H](CN(C)C(=O)CCCN(C)C)[C@@H](C)CN([C@@H](C)CO)C(=O)c2cc(N(C)C)ccc2O1`, “inactive”.

As for `CO[C@@H]1CN(C)C(=O)c2ccc(NS(C)(=O)=O)cc2OC[C@@H](C)N(C(=O)C2CCCCC2)C[C@H]1C`, the cytotoxicity call was “inactive”. To `C=CCOc1nc(NCC)nc(N(C)C)n1` belongs “inactive”; to `C[C@@H](O)C#Cc1ccc2c(c1)O[C@@H](CN(C)C(=O)c1ccncc1)[C@@H](C)CN([C@@H](C)CO)S2(=O)=O`, “inactive”; to `C[C@H](CO)N1C[C@H](C)[C@H](CN(C)Cc2ccc3c(c2)OCO3)Oc2c(NS(C)(=O)=O)cccc2C1=O`, “inactive”. The entry for `CN(C)C(=O)c1cccc(-c2cccc(-c3nc(C(=O)N4CCCCC4)cc4c3[C@H](CCO)N([S@@](=O)C(C)(C)C)C4)c2)c1` is “inactive”; for `C[C@@H]1CN([C@@H](C)CO)S(=O)(=O)c2ccc(C#CCN(C)C)cc2O[C@@H]1CN(C)Cc1ccc(F)cc1` it is “inactive”; for `O=C(Nc1ccc2c(c1)[C@@H]1C[C@@H](CC(=O)N3CCc4ccccc4C3)O[C@H](CO)[C@@H]1O2)C1CCOCC1` it is “inactive”. As for `COCCNC(=O)C[C@@H]1CC[C@@H]2[C@@H](COc3ccc(NC(=O)Nc4cccc(F)c4)cc3C(=O)N2C)O1`, the cytotoxicity call is “inactive”. The entry for `O=C(N[C@H](c1ccc(F)cc1)c1ccc2ccccc2n1)C1CCN(CCOc2ccc(Cl)cc2Cl)CC1` is “inactive”. As to `C[C@@H]1CCCCO[C@H](CN(C)C(=O)Nc2ccccc2)[C@H](C)CN([C@@H](C)CO)C(=O)c2cc(NS(=O)(=O)c3ccc(Cl)cc3)ccc2O1`, the cytotoxicity call was “inactive”.

In the case of `CC(C)NC(=O)N(C)C[C@@H]1Oc2c(NS(=O)(=O)c3cn(C)cn3)cccc2C(=O)N([C@H](C)CO)C[C@H]1C`, the cytotoxicity call is “inactive”. To `C[C@H](CO)N1C[C@H](C)[C@H](CN(C)Cc2cccc(C(F)(F)F)c2)Oc2ncc(-c3cccc(F)c3)cc2C1=O` belongs “active”; to `C[C@H]1CN([C@@H](C)CO)C(=O)c2cc(NC(=O)Nc3cccc4ccccc34)ccc2O[C@@H]1CN(C)Cc1ccc(Oc2ccccc2)cc1`, “active”; to `C[C@H]1CN([C@@H](C)CO)S(=O)(=O)c2ccc(C#CC3(O)CCCC3)cc2O[C@H]1CN(C)C(=O)Nc1ccccc1`, “inactive”. The entry for `CCN1CCCC(OC(=O)C(c2ccccc2)c2ccccc2)C1.Cl` (stereo unspecified) is “inactive”. On to `C[C@@H]1CCCCO[C@@H](CN(C)Cc2ccc3c(c2)OCO3)[C@H](C)CN([C@@H](C)CO)C(=O)c2cc(NC(=O)Nc3ccc(F)cc3)ccc2O1`, for which the cytotoxicity call was “inactive”.

Regarding `N=C(CN1CCCCC1)NO`, the cytotoxicity call was “inactive”. To `COCC#Cc1ccc2c(c1)O[C@H](CN(C)C(=O)C1CCCCC1)[C@H](C)CN([C@@H](C)CO)S2(=O)=O` belongs “inactive”. To `C[C@@H]1CN([C@H](C)CO)C(=O)CCCn2nncc2CO[C@H]1CN(C)S(=O)(=O)c1ccc(Cl)cc1` belongs “inactive”; to `COCCOC(=O)N1C(=O)[C@@]2(c3cc(C#CC4(O)CCCCCC4)ccc31)[C@H](C(=O)NC[C@H](O)c1ccccc1)[C@H]1C(=O)O[C@H](c3ccccc3)[C@H](c3ccccc3)N1[C@@H]2c1ccc(OCCO)cc1`, “inactive”; to `C[C@@H]1CN([C@H](C)CO)C(=O)Cc2cc(NS(=O)(=O)c3ccc(F)cc3)ccc2O[C@H]1CN(C)Cc1ccc(-c2ccccc2)cc1`, “active”. The entry for `C[C@@H]1CCCCO[C@H](CN(C)Cc2ccc(Cl)c(Cl)c2)[C@@H](C)CN([C@@H](C)CO)C(=O)c2cc(NC(=O)Nc3ccc4c(c3)OCO4)ccc2O1` is “inactive”.

As for `Cc1ccc(S(=O)(=O)N(C)C[C@@H]2Oc3c(NS(=O)(=O)c4cccs4)cccc3C(=O)N([C@@H](C)CO)C[C@H]2C)cc1`, the cytotoxicity call is “inactive”.

`COc1ccccc1O`: the cytotoxicity call was “inactive”.

With `Cc1ccc(S(=O)(=O)N(C)C[C@H]2OCCCC[C@H](C)Oc3ccc(NC(=O)NC4CCCCC4)cc3C(=O)N([C@@H](C)CO)C[C@H]2C)cc1`, the cytotoxicity call is “inactive”. The entry for `Cc1ccc(S(=O)(=O)Nc2ccc3c(c2)C(=O)N([C@@H](C)CO)C[C@@H](C)[C@H](CN(C)Cc2ccc(C(F)(F)F)cc2)OCCCC[C@H](C)O3)cc1` is “active”; for `NC(=O)c1cccc(Br)n1` it is “inactive”.

On to `CC(C)(C)OC(=O)C[C@H]1CC=CC[C@@H](CC(=O)N[C@@H](CO)Cc2ccccc2)C(=O)N[C@@H](C(C)(C)C)COC1=O`, for which the cytotoxicity call was “inactive”. The entry for `Cc1cc(C)c2[nH]c3ccccc3c2n1` is “active”; for `Cc1ccc(CSc2nnc(CCN)o2)cc1` it is “active”; for `Cc1ccc(S(=O)(=O)Nc2ccc3c(c2)C(=O)N([C@H](C)CO)C[C@H](C)[C@@H](CN(C)Cc2ccc(-c4ccccc4)cc2)O3)cc1` it is “inactive”. To `NS(=O)(=O)c1cccc2c1c([N+](=O)[O-])cc1[nH]c(=O)c(=O)[nH]c12` belongs “inactive”; to `COc1ccc(-n2cc(C(=O)NO)nn2)cc1`, “active”; to `C[C@@H]1CCCCO[C@H](CN(C)C(=O)NC2CCCCC2)[C@H](C)CN([C@@H](C)CO)C(=O)c2cc(NC(=O)C3CCCCC3)ccc2O1`, “inactive”.

For `COc1ccc(NC(=O)Nc2ccc3c(c2)CC(=O)N([C@@H](C)CO)C[C@@H](C)[C@@H](CN(C)Cc2ccc(-c4ccccc4)cc2)O3)cc1`, the cytotoxicity call is “active”. The entry for `C[C@@H]1CCCCO[C@@H](CN(C)C(=O)Nc2cccc3ccccc23)[C@@H](C)CN([C@H](C)CO)C(=O)c2cc(NS(=O)(=O)c3ccccc3)ccc2O1` is “inactive”.

In the case of `CC1(C)C=Cc2c(c3c(c4c(=O)c(-c5ccc(O)c(O)c5)coc24)OC(C)(C)CC3)O1`, the cytotoxicity call is “active”. The entry for `CC(=O)N(C)C[C@H]1Oc2ncc(C#C[C@@H](C)O)cc2C(=O)N([C@H](C)CO)C[C@@H]1C` is “inactive”; for `C[C@H]1CN([C@@H](C)CO)C(=O)c2cc(C#CCc3ccccc3)cnc2O[C@H]1CN(C)C(=O)C1CCOCC1` it is “inactive”; for `Cc1ccc(S(=O)(=O)N(C)C[C@@H]2OCCCC[C@@H](C)Oc3ccc(NC(=O)CCC(F)(F)F)cc3C(=O)N([C@H](C)CO)C[C@H]2C)cc1` it is “inactive”.

Take `COc1ccc(S(=O)(=O)Nc2cccc3c2O[C@@H](CN(C)C(=O)NC(C)C)[C@H](C)CN([C@@H](C)CO)C3=O)cc1`: the cytotoxicity call was “inactive”. The entry for `COCC(=O)Nc1ccc2c(c1)C(=O)N(C)[C@@H]1CC[C@@H](CC(=O)NCc3ccc(OC)cc3)O[C@H]1CO2` is “inactive”; for `C[C@@H]1CN([C@H](C)CO)C(=O)c2cc(NC(=O)c3ccccc3)ccc2O[C@@H](C)CCCCO[C@H]1CN(C)Cc1ccc(C(F)(F)F)cc1` it is “inactive”.
